PubChem BioAssay (NCI)
This is part of a sample that, as a whole, favours compounds with a hit. Of some 83,000 tested, about 20% had one in any assay.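 Treatment: one concentration, 48 hours, 96-well format. Scoring: percent growth, with anything below 10 considered active.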 Values without a mark were called inactive. The source made the active and inactive calls.

What follows are molecules tested on OVCAR-4 ovarian (assay: NCI-60 one-dose screen, 48 h (100 = growth as untreated, 0 = no growth, -100 = all killed)). Conditions: 10 µM unless noted.

SMILES | growth
COCCOc1cc2ncnc(N3CCN(c4ncc(S(=O)(=O)N5CCCCC5)cn4)CC3)c2cc1OCCOC | 105%
COC(=O)[C@]1(C)CCC[C@]2(C)[C@H]3C[C@H]4C(C(C)C)=C[C@]3(CC[C@H]21)[C@@H]1C(=O)CC[C@H](OCCC#N)[C@@H]14 | 77.3%
O=C(O)CCN1C(=O)/C(=C/C(Cl)=C/c2ccccc2)SC1=S | 28.7%
O=C(/C=C/c1cccc(Cl)c1)c1ccc(Nc2nc(Nc3ccc(F)cc3)nc(Nc3ccc(Cl)cc3)n2)cc1 | 111%
CC(C)(Sc1cc(C(C)(C)C)c(O)c(C(C)(C)C)c1)Sc1cc(C(C)(C)C)c(OC(=O)CCCC(=O)O)c(C(C)(C)C)c1 | 67.9%
Fc1cc2c(cc1Cl)N(c1ncnc3ccc(-c4ccc5n[nH]nc5c4)cc13)CC2 | 81.3%
CCSC(SCC)c1ccc(Cl)cc1 | 108%
O=C(Nc1nc2ccc(C(=O)N3CCN(/C=C/c4ccccc4)CC3)cc2s1)c1ccc(NCCc2ccccc2)c([N+](=O)[O-])c1 | 42.9%
O=S(=O)(Nc1cc(F)cc(Cl)c1)c1ccc(-c2cnc(C3CC3)o2)cc1 | 52.5%
COC(=O)c1c(C)nc(C)c2c1C(=O)C(Br)=C(NCc1ccccc1)C2=O | -57.3% (active)
COc1cc2c(c(OC)c1OC)CCC(c1cccc(C(=O)Nc3ccc(C#N)cc3)c1)O2 (stereo not given) | 35.3%
O=C1c2ccccc2-c2c1c1c(=O)[nH]c3ccccc3c1n2Cc1ccccc1 | 35%
O=C1c2c(c3c4ccccc4[nH]c3c3ccc4ccccc4c23)C(=O)N1CCN1CCNCC1 | 12.9%
CC(C)=CCCC(C)c1ccc(C)c2c1OCN(CCCCCO)C2 (stereo not given) | 95.4%
COc1ccc(/C=N/NC(=O)c2ccc(-n3cc(-c4ccccc4)nn3)cc2)cc1OC | 106%
CCN(CC)S(=O)(=O)c1ccc(S(=O)(=O)N2CCC[C@@H](C(=O)N3CCN(c4nc(C(C)C)no4)CC3)C2)cc1 | 30.8%
Cc1cc(N2CCN(CC(=O)Nc3ccc4c(ccn4C)c3)CC2)nc(N2CCCCCC2)n1 | 92.2%
COc1ccc(Nc2ncc(Br)c(NCCCNC(=O)c3cccs3)n2)cc1 | 57.7%
NC(=O)C(=O)c1ccccc1NC=O | 98.4%
N#Cc1ccc2c(c1)C(=O)c1c-2n(CCCN)c(=O)c2cc([N+](=O)[O-])ccc12 | -82% (active)

SMILES | growth
c1ccc(Cn2cc3c(c2)-c2oncc2CC3)cc1 | 64.1%
O=C(CSC(=S)n1cnnc1)NC(=O)c1ccccc1 | 100%
O=C1/C(=C\c2ccc3nccnc3c2)SC(=S)N1CCc1ccc(O)cc1 | 88.1%
COc1c(B(O)O)cccc1-c1nc2c(F)cc3[nH]ncc3c2c2c1CCCC2 | 6.02% (active)
COc1c(B(O)O)cccc1-c1cc(C)c2c(ccc3[nH]ncc32)n1 | 122%
CSc1nnc(-c2cc3c([nH]c4ccccc43)c(-c3cccc(O)c3)n2)n1-c1ccccc1 | 43.7%
C=C1C(=O)O[C@H]2[C@H]1CC/C(Cn1cc(-c3ccccc3)nn1)=C\CC[C@@]1(C)O[C@@H]21 | 35.9%
C=C(CBr)[C@@H]1CC[C@]2(C(=O)O)CC[C@]3(C)[C@H](CC[C@@H]4[C@@]5(C)CCC(=O)C(C)(C)[C@@H]5CC[C@]43C)[C@@H]12 | 75.3%
CCNCCNc1cc(C2CCCCC2)c(C#N)c2nc3ccccc3n12 | 28.3%
COc1cc2c(c(OC)c1OC)CCC(c1cccc(C(=O)Nc3cccc(Cl)c3)c1)O2 (stereo not given) | 70.3%
CCCCCCCC[C@@H]1N[C@@H](C(=O)OC)Cc2c1[nH]c1ccccc21 | 91.9%
CC(=O)Oc1ccc(/C(=C(\C)c2ccc(Cl)cc2)c2ccc(OCCN3CCCCC3)cc2)cc1 | 57.1%
COc1ccc2cc1Oc1ccc(cc1)C[C@H]1c3c(cc4c(c3Oc3cc5c(cc3OC)CCN(C)[C@@H]5C2)OCO4)CCN1C | 64.8%
CC(=O)c1c(C)nc2ccccc2c1/C=C/c1ccc(F)cc1 | 76.7%
CN(/C(N)=N/N=C/c1c2ccccc2cc2ccccc12)C1CCCCC1 | 27.6%
CCOC(=O)n1ccn(C)c1=S | 110%
Cc1cn(-c2cc(NC(=O)c3cncc(C#Cc4cnc(N)c5ncccc45)c3)cc(C(F)(F)F)c2)cn1 | 76.3%
O=C(Cn1cc(CSc2nc3ccccc3o2)nn1)Nc1ccc(F)cc1F | 108%
Cc1c2cnccc2c(C)c2c1c1cc(C#N)ccc1n2C | -39.4% (active)
CNC(=O)c1ccccc1Oc1nc(Nc2cc(OC)c(OC)c(OC)c2)ncc1Br | 49.5%
